Compound activity as filed in PubChem BioAssay.
GLP-1R agonist = qHTS of GLP-1 Receptor Agonists; HEK293 GLP-1R CRE-luciferase, luminescence, 4-6 h; cells express a hypersensitive GLP-1R form; Potency, µM (doses to about 45.6 µM), without a hit: at the top dose activation, actives largely listed as activators; 0.007% of 380,000 active; AID 624172, 2012; also: potency is read from the fitted curve at half-maximal effect; % of control where 0% means no effect
Target sequence (P43220 whole entry, looked up): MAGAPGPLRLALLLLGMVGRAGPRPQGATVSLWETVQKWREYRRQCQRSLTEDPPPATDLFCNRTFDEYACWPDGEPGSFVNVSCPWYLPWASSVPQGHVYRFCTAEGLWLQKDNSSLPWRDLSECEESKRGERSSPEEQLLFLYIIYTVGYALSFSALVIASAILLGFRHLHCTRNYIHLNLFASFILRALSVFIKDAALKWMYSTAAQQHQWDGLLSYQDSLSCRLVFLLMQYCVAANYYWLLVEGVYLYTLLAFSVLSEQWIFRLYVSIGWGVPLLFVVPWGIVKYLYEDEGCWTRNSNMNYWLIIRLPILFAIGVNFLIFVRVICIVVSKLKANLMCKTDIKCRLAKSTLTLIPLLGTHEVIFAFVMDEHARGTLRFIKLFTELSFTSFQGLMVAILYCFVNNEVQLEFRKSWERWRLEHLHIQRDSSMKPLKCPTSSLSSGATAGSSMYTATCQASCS
uPA surface inh = qHTS for Inhibitors of Cell Surface uPA Generation; cell surface uPA generation assay, qHTS; Potency, µM (top dose mostly 38.3 µM), for inactives: at the top dose activity change, negative = inhibition, most hits filed as inhibitors; 0.31% of 330,000 active; active = well fitted inhibition curve with a large enough effect; inconclusive = small, poorly fitted or top-dose-only effect; inactive = no such curve, though single readings can be large or run the other way; tested in mouse RAW 264.7 cells; also: potency is read from the fitted curve at half-maximal effect; % is scaled to controls: 0 for no effect and ±100 for the full control effect; nearly all actives have a fitted effect of over 55% in size
GLP-1R inv ag = qHTS of GLP-1 Receptor Inverse Agonists (Inhibition Mode); Glucagon-like peptide 1 receptor (Homo sapiens), P43220; HEK293 GLP-1R CRE-luciferase, luminescence, 24 h; GLP-1R form is constitutively active; Potency, µM (highest dose often 38.3 µM), for inactives: top-dose activity change, negative = inhibition, most hits filed as inhibitors; 1.6% of 410,000 active; AID 624417, 2012; also: potency is read from the fitted curve at half-maximal effect; % is scaled to controls: 0 for no effect and ±100 for the full control effect; nearly all actives have a fitted effect of over 55% in size
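Seeding at 200 cells/uL, 12 h culture, 24 hr compound treatment, then luciferase reagent and a luminescence read; cells are HEK293 stably expressing a constitutively active GLP-1R plus cAMP-responsive luciferase.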
MmCpn inh = Inhibitors of TCP-1 ring complex (TRiC) of Methanococcus maripaludis (MmCpn): qHTS | Chaperonin Mm-Cpn (Methanococcus maripaludis) | purified Mm-Cpn ATPase, ADP Transcreener TR-FRET | Potency, µM (highest dose often 76.9 µM), for the others: top-dose activity, negative = inhibition, usual class: inhibitors | 0.031% of 330,000 active | AID 504842, 2011; also: potency is read from the fitted curve at half-maximal effect; % is scaled to controls: 0 for no effect and ±100 for the full control effect; nearly all actives have a fitted effect of over 80% in size
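Eu-cryptate anti-ADP/ADP-d2 competition gives a ratio inversely related to ADP. Enzyme at 25 nM was pre-exposed to compound for 10 min, then given 10 uM ATP for 30 min, 37°C throughout.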
CCT modulator = High-Throughput Screening for Modulators of Cytosolic Chaperonin Activity; 0.3% of 360,000 active; purified chaperonin ATPase assay, HTRF ADP detection, 30 min; AID 651819, 2012; activity change, % (concentration not given with the values), hits read low; in the data active = activity change below about -30%; also: % is scaled to controls: 0 for no effect and ±100 for the full control effect
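First, chaperonin was dispensed at 40 nM or 20 nM final depending on batch activity. Next, compounds were pinned at 76 uM and ATP added at 10 uM. After 30 min at 37 °C, ADP detection reagents ran 30 min at ambient temperature.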
GLP1R cytotox = qHTS of GLP-1 Receptor Inverse Agonists: Cytotox Screen; HEK293 cAMP-luciferase reporter cells, luminescence, 24 h; Potency, µM (doses to about 38.3 µM), for the others: at the top dose activity change, negative = inhibition, most hits filed as inhibitors; 0.13% of 410,000 active; AID 624418, 2012;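 also: loss of luciferase light is scored as toxicity; potency is read from the fitted curve at half-maximal effect; % is scaled to controls: 0 for no effect and ±100 for the full control effect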
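To flag toxic compounds, the library was rerun on cells for 24 hr at 37 deg C and 5% CO2. Viability-linked luminescence was captured 12 min after adding luciferase detection reagent.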
The depositor's hits bear a star; i = inactive; u = inconclusive; x = no result given; [ ] = dose if it differs, or a comment. This is a sample that favours compounds with a hit; in the whole collection about 2.2% have one here. Unless noted, calls follow the shape of the dose curve; as a rule, active = well fitted curve in the direction sought with a large enough effect; inconclusive = small, poorly fitted or top-dose-only effect, or another doubt; inactive = no such curve, though single readings can be large; an effect the other way counts as inactive or inconclusive.

SMILES	GLP-1R agonist	uPA surface inh	GLP-1R inv ag	MmCpn inh	CCT modulator	GLP1R cytotox
CC1=C(C(=O)Nc2cccc(C(F)(F)F)c2)C2(CCN(C(C)C)CC2)OC1=O	x	x	-10%	x	x	0%
N[C@@H](C(=O)N[C@H]1C(=O)N2C(C(=O)O)=C(Cl)CC[C@H]12)c1ccccc1	-3%	x	x	x	x	x
O=C(O)/C=C/C(=O)c1ccc2c(c1)CCc1ccccc1-2	-19%	5µM*	u	-4%	-1	-19%
CCc1ccc(OCC(=O)N(Cc2ccco2)Cc2ccccc2Cl)cc1	x	x	10µM*	x	x	9%
COc1cc(Cl)c(NC(=O)c2cc(S(=O)(=O)N3CCCCC3)c[nH]2)c(OC)c1	x	x	13%	x	x	-1%
Cn1nc(C(C)(C)C)cc1C(=O)N1CCCCC1c1cc(C(=O)Nc2cccc(C#N)c2)no1 (centres undefined)	0%	x	10µM*	x	-1	-1%
COc1ccc(C(=O)NNC(=O)c2ccccn2)cc1	-12%	3.2µM*	u	-10%	0	0%
COc1ccc2[nH]cc(C(=O)N3CCCCC3)c(=O)c2c1	-7%	-1%	-1%	-1%	-1	2%
CCOc1ccc(-c2nc3c(c(SCC(=O)N4CCCCC4)n2)Cc2cc(C)ccc2O3)cc1	x	x	-2%	x	x	-5%
Cc1cc2cc(CCNC(=O)C(=O)c3c[nH]c4ccccc34)c(=O)[nH]c2cc1C	14%	6%	10µM*	-1%	0	-25%
Cc1cccc(Oc2ccc(S(=O)(=O)N3CCCCC3)cc2NC(=O)C2=COCCO2)c1	7%	-14%	10µM*	1%	-1	7%
COc1ccc(C(=O)OCC(=O)Nc2sccc2C(N)=O)cc1OC	u	-7%	37%	u	0	3%
O=C(CCCOc1ccccc1)N1CCN(c2ccccn2)CC1	-6%	-3%	10µM*	0%	0	-11%
COc1ccccc1N1CCN(Cc2nc(-c3ccc(F)cc3)oc2C)CC1	7%	7%	u	-1%	-1	-3%
Cc1ccsc1/C=N/NC(=O)c1nnn(-c2nonc2N)c1CN(C)c1ccccc1	1%	10%	11µM*	-1%	0	1%
CC(C)(C)OC(=O)N1CCC(c2c(C(=O)NCC3CCN(C4CCCC4)C3)cnn2-c2ccccc2)CC1 (centres undefined)	11%	-4%	u	1%	2	0%
O=C(c1ccc(N2CCCC2)c([N+](=O)[O-])c1)N1CCc2ccccc2C1	29%	-13%	4.5µM*	-1%	-1	-35%
CC(C)Nc1cc(C(F)(F)F)nc(-c2ccccn2)n1	-7%	-4%	-15%	1%	-2	u
O=C(CCc1ccccc1)NCC(c1ccco1)N1CCc2ccccc21 (centres undefined)	16%	3.2µM*	u	2%	0	3%
COc1cc(-c2nnc(SCCOc3ccc(Cl)cc3C)o2)cc(OC)c1OC	x	x	4%	x	x	1%
COc1ccc(S(=O)(=O)NCC(c2ccco2)S(=O)(=O)c2cccs2)cc1F (centres undefined)	x	x	-9%	x	x	0%
COCCOC(=O)c1[nH]c2c(c1C)C(=O)CC(c1ccco1)C2 (centres undefined)	3%	1µM*	u	-4%	0	-17%
Cc1nn(Cc2cccc(C(=O)NC34CC5CC(CC(C5)C3)C4)c2)c(C)c1Br	2%	-4%	2.8µM*	3%	-2	5%
Cc1ccccc1C(=O)NCc1nc2cccnc2n1Cc1ccccc1	x	x	-1%	x	x	9%
CC1CN(C(=O)c2ccccc2OCc2ccc(Cl)cc2Cl)CC(C)O1 (centres undefined)	10%	-17%	10µM*	2%	1	20%
SMILES	GLP-1R agonist	uPA surface inh	GLP-1R inv ag	MmCpn inh	CCT modulator	GLP1R cytotox
Cc1ccc(NC(=O)CN2CCSc3ccc(S(=O)(=O)N4CCCC4)cc32)cc1C	-2%	x	u	x	x	-9%
O=C(O)c1ccc(N/N=C/c2c[nH]c3ccccc23)cc1	-12%	6%	5.6µM*	-13%	-5	0%
CCN(C(=O)COC(=O)c1cc(=O)[nH]c2ccccc12)c1c(N)n(Cc2ccccc2)c(=O)[nH]c1=O	-4%	-3%	11%	x	-2	4%
O=C(Nc1nccs1)C12CC3CC(C1)CC(C(=O)Nc1nccs1)(C3)C2	-23%	-2%	4.5µM*	1%	1	-14%
O=C(Nc1ccccc1)Nc1ccc(-n2ccc(C(F)(F)F)n2)cc1	10%	u	7.1µM*	-11%	2	-22%
CCC(C)C(=O)N1c2ccccc2C(=C2SC(C(=O)OC)=C(C(=O)OC)S2)C(=S)C1(C)C (centres undefined)	-1%	3%	10µM*	0%	-7	10%
Cc1ccccc1N=Nc1c(O)[nH]c2ccccc12	-1%	-1%	3%	x	-10	6%
CNCc1c(OCc2ccccc2)ccc2ccccc12	0%	-8%	u	2%	2	-22%
Cn1cc(C(=O)N/N=C/c2c(O)ccc3ccccc23)ccc1=O	0%	u	3.2µM*	0%	-3	53%
N#CC1(c2ccc(NC(=O)c3ccccc3F)cc2)CCCC1	-4%	u	4.5µM*	4%	1	-12%
CCOC(=O)C(=NCCCN(C)C)NNc1ccc(Br)cc1	-1%	-13%	4µM*	1%	1	u
COc1ccc(OC)c(-c2csc(NC(=O)c3ccc(F)cc3)n2)c1	-2%	u	10µM*	-3%	2	-19%
Cc1cc2c(n1-c1ccc(C(=O)NCCc3ccc(Cl)cc3)cc1)CCC(C)C2 (centres undefined)	x	x	-15%	x	x	-9%
COc1ccc(C(C(=O)Nc2ccc(C(C)C)cc2)N(C)C(=O)Cc2cccs2)cc1 (centres undefined)	x	x	3.2µM*	x	x	-11%
COc1c(O)cc(O)c2c(=O)cc(-c3ccccc3)oc12	2%	4%	-32%	1%	0	-7%
COc1ccc(NC(=O)CSc2nnnn2-c2ccccc2F)cc1	-5%	5%	-7%	0%	-3	-1%
